PKD1 kinase inh = PKD1 (human) kinase inhibition. hit rate 0.056% among 200,000. inhibition, % (test concentration not listed). AID 797. PKD1 kinase fluorescence polarization assay. Q15139
LANA-H2A inh = blocks KSHV LANA binding to histone H2A/H2B | inhibition, % (no concentration beside the values) | hit rate 0.6% among 320,000 | cell-free LANA-H2A/H2B peptide, fluorescence polarization | Q9QR71 | AID 2629; in the data active means inhibition mostly above about 10%, no sharp cut-off; inactive means mostly below about 6.7%
Target sequence (Q9QR71 whole entry, looked up): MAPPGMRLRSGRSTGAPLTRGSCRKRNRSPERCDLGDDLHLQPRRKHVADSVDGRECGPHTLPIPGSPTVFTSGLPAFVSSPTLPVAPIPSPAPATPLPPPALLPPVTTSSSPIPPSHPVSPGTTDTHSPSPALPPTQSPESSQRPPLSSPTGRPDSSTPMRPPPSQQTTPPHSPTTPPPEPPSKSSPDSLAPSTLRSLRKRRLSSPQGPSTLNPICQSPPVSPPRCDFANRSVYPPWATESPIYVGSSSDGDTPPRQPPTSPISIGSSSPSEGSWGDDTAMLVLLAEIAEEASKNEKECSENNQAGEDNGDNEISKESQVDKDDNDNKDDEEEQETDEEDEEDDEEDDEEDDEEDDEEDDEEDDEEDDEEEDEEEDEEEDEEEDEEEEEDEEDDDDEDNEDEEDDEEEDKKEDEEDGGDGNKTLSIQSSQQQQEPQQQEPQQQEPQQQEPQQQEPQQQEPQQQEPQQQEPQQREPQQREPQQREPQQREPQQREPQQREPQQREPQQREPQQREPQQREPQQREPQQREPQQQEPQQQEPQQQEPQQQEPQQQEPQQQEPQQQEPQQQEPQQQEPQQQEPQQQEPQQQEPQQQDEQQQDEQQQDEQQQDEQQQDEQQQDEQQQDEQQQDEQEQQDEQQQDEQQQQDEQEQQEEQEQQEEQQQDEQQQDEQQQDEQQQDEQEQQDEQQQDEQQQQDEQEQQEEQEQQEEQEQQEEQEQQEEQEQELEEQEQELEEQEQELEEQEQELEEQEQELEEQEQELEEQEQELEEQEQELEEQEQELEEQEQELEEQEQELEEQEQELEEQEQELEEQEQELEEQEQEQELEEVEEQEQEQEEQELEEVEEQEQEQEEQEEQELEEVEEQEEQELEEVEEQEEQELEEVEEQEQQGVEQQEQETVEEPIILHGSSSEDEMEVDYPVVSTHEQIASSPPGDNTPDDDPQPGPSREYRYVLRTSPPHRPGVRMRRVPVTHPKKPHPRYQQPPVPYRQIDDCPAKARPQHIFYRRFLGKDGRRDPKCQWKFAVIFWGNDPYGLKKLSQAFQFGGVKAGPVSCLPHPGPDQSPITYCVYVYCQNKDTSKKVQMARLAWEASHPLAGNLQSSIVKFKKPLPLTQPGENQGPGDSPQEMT
VLA-4 inh = inhibition in a human VLA-4 binding assay. P13612. VLA-4 expressing cells, ligand binding flow cytometry. inhibition, % (about 7 µM as worked out from the volumes in the protocol). hit rate 0.2% among 330,000
GRK2 inh = human GRK2 inhibition via aptamer displacement; hit rate 0.59% among 330,000; bead flow cytometry, FAM-aptamer displacement from GRK2; AID 488847; P25098; inhibition of aptamer binding, % at 10 µM;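 active means inhibition of aptamer binding above 40%, roughly 3 SD of noise, on plates passing a quality check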;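 further: median bead fluorescence of bound FAM aptamer so fluorescent compounds give negative values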
DSG3 Ab inh = inhibitors of pemphigus antibody binding to human desmoglein-3; DSG3-coupled beads, scFv-anti-DSG3-GFP binding, flow cytometry; active compounds read low; binding (percent of control), % at 10 µM; AID 588358; hit rate 0.48% among 310,000;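 active means binding more than 3 SD below its plate's average and above zero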;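 further: hits lower antibody fragment binding to DSG3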
HDAC3 inh = blocks human histone deacetylase 3 | O15379 | recombinant HDAC3, fluorogenic peptide/trypsin coupled, fluorescence | inhibition, % at 8.3 µM | hit rate 0.15% among 320,000 | AID 2718; in the data active means inhibition above about 26%, passing the limit was not always enough
VLA-4 mod pick = confirmation of allosteric modulators of human VLA-4 integrin; shares compounds with VLA-4 inh; U937 cells, HUTS-21 LIBS mAb binding, flow cytometry; LDV ligand present at threefold Kd; inhibition, % at 6.7 µM; hit rate 2% among 1,300; AID 2813; in the data active means inhibition above about 40%;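 further: 0% = ligand without compound and 100% = no ligand background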
Starred values were filed as active, the others as inactive; i = inactive; . = no result shown; ! = a repeat was not active. This is a sample that favours compounds with a hit; in the whole collection about 1.8% have one here. Unless noted, no stated cut-off is given here; in the data, active means inhibition above about 50%; inactive means the rest.

SMILES	PKD1 kinase inh	LANA-H2A inh	VLA-4 inh	GRK2 inh	DSG3 Ab inh	HDAC3 inh	VLA-4 mod pick
COc1ccc(C(=O)NC2CCN(C(=S)Nc3ccccc3C)CC2)cc1	-8	-2	-2	0	105	-4	.
O=C(COc1ccc2c3c(c(=O)oc2c1)CCCC3)NCCCN1CCOCC1	.	-3	6	3	103	-17	.
O=C(c1ccc(Cl)cc1)N(Cc1ccccc1F)N1C(=O)CCCC1=O	-3	2	15	4	91	-4	.
Oc1c(N=NC(=S)Nc2ccccc2F)c2ccccc2n1Cc1ccccc1	-6	2	-8	0	98	-1	.
CCC1Sc2ccccc2N(CC(=O)NCc2ccccc2OC)C1=O (stereo unspecified)	8	4	-4	2	100	1	.
COc1ccc(C)cc1S(=O)(=O)NCC(c1ccc2c(c1)OCO2)N1CCOCC1 (stereo unspecified)	.	5	0	1	110	1	.
CC(=O)c1ccccc1NS(=O)(=O)c1ccccc1Cl	-5	2	-3	1	84	5	4
COc1ccccc1N1CCN(Cc2nc(-c3ccc(F)cc3)oc2C)CC1	-6	2	52*	3	86	7	-7
Cc1cccc(NC(=O)c2nc[nH]c2C(=O)N2CCN(C(=O)OC(C)(C)C)CC2)c1	.	-2	15	0	103	-1	.
O=C(Cn1c(=O)cnc2ccccc21)Nc1cccc(S(=O)(=O)N2CCCCC2)c1	.	1	-44	0	104	2	.
CNC(=O)c1c(O)c2cccc3c2n(c1=O)CC3	-9	5	15	0	97	-5	.
Cc1nc(SCc2nc3cc(Cl)c(F)cc3[nH]2)c2oc3ccccc3c2n1	.	3	-6	0	102	12	.
Cc1cn(-c2cc(C(=O)Nc3ccc(C)c(NC(=O)N4CCNC4=O)c3)cc(C(F)(F)F)c2)cn1	.	3	59*	0	110	-4	-25
COc1ccc(-n2c(=O)c3c4c(sc3n(CC(=O)NCC3CCCO3)c2=O)CN(C(C)=O)CC4)cc1OC (stereo unspecified)	.	.	.	.	92	.	.
CC(C)C(NC(=O)c1ccc(Cl)cc1Cl)C(=O)N1CCC1 (stereo unspecified)	.	2	1	0	106	3	.
COc1ccc(C(=O)N2CCC(n3nccc3NC(=O)C3CCOC3)CC2)cc1 (stereo unspecified)	.	0	-11	0	116	-7	.
Cc1ccc(NC(=O)CSc2nn(-c3ccccc3)c(=S)s2)cc1S(=O)(=O)N(C)C	6	0	46	2	104	6	4
CN(C[C@@H](CC1CCCCC1)N(C[C@H](Cc1ccccc1)N(CCc1ccccc1)N=O)N=O)N=O	10	1	.	.	105	4	.
CN(C)S(=O)(=O)c1cccc(NC(=O)c2cc(-c3cccs3)nn2-c2ccccc2)c1	2	-1	40	0	99	8	1
Cc1ccc(NC(=O)C2CCN(C(=O)c3ccc(Cl)cc3)CC2)nc1	.	.	7	1	112	.	0
COc1ccc(S(=O)(=O)N(C)CC(=O)NCc2ccccn2)cc1	.	1	-4	0	123	-2	.
N#CC[C@H](c1ccccc1)N1CCN(Cc2ccccc2)CCC1=O	.	4	21	0	104	2	.
Nn1nnc2ccccc21	.	-2	56*	1	101	7	-3
Cc1ncc(C(O)c2ccc(N(C)C)cc2)n1Cc1ccccc1 (stereo unspecified)	.	.	.	.	97	.	.
Cc1c(NC(=O)c2ccccc2N(C)S(=O)(=O)c2ccccc2)c(=O)n(-c2ccccc2)n1C	-6	3	8	0	103	-3	-4
SMILES	PKD1 kinase inh	LANA-H2A inh	VLA-4 inh	GRK2 inh	DSG3 Ab inh	HDAC3 inh	VLA-4 mod pick
CCN(CC(=O)NCc1cccs1)C(=O)c1ccc(-c2cccc(C(F)(F)F)c2)o1	.	-3	53*	5	106	.	4
CCCOc1ccc(C(=O)CCC(=O)OCC(=O)Nc2ccc(Oc3ccccc3)cc2)cc1	-9	3	2	4	.	3	.
COc1ccc(NC(=O)CSc2nc3ccccc3c(=O)n2CCCO)cn1	.	2	2	0	105	3	.
CCOC(=O)c1c(C)[nH]c(C)c1C(=O)COC(=O)c1cccs1	.	1	10	22	120	-4	.
C=C1CCN([C@H](C(=O)OCc2cccc(C)c2)C(C)C)S(=O)(=O)c2ccccc21	.	-3	-6	0	101	7	.
O=C(C1=C[C@H](c2csc3ccccc23)C[C@H](OCc2ccc(CO)cc2)O1)N1CCCCCCC1	.	-2	-5	0	.	7	.
O=C(Nc1ccc(Cl)cc1)Nc1cccc(C(=O)O)c1	-3	-1	16	1	.	-1	.
O=C(Nc1cccc(O)c1)C(=O)Nc1ccccn1	3	3	-16	6	97	3	.
CC1CCCC(NC(=O)CCNS(=O)(=O)c2ccc(Br)cc2)C1C (stereo unspecified)	-4	4	52*	0	101	4	-2
S=C(NCCCc1ccccc1)Nc1ccccc1Cl	-10	0	50*	0	96	8	19
CCn1c(SCC(=O)N2CCOCC2)nnc1-c1ccco1	.	0	1	7	103	-1	.
CC(C)[C@H](NC(=O)OCc1ccccc1)C(=O)NCc1ccccc1	0	2	42	3	88	0	-17
Cc1ccc(C(=O)OCC(=O)Nc2cccc(Cl)c2C)c(O)c1	.	-3	1	1	98	0	-5
Cc1cccc(C)c1NC(=O)CN(C)C(=O)CCc1nc2sc3c(c2c(=O)[nH]1)CCCC3	.	2	-1	3	.	1	.
COc1ccc(CN(CCN(C)C)c2ccccn2)cc1	-7	-14	10	2	91	-2	.
Cc1ccc(C(=O)c2cc([N+](=O)[O-])ccc2N2CCOCC2)c(C)c1	5	.	26	0	99	.	50*
CCN1CCN(Cc2ccc(NC(=O)c3ccc(C)c(NC(=O)N4CCNC4=O)c3)cc2C(F)(F)F)CC1	.	-3	-6	26	105	2	6
O=C(Cn1c(=O)oc2ccccc21)NCCc1ccccc1	.	-1	-1	0	108	0	8
CC[C@]12CCCN3CCc4c(n(c5ccccc45)C(=O)C1)[C@@H]32	.	-2	25	0	107	6	.
COc1ccc([C@@H]2C[C@H](c3ccccc3)Oc3cc(OC)c(OC)c(OC)c32)cc1	.	1	1	0	105	-3	.
COc1ccc(N2CCN(CCCNC(=O)C3(S(=O)(=O)c4ccc(Cl)cc4)CC3)CC2)cc1	-10	-8	7	0	101	-1	.
CN(C)CCCn1c(SCC(=O)N2c3ccccc3Sc3ccccc32)nc2ccccc2c1=O	4	1	53*	0	117	-1	0
CC(C)c1nc2sc3c(SCC(N)=O)ncnc3c2c2c1CCC2	.	3	-8	0	103	-2	.
CCCc1cc(=O)[nH]c(-n2[nH]c3c(c2=O)CCCC3)n1	-7	2	-6	0	.	7	3
N#CC(=C=[N-])c1nc2ccccc2nc1-[n+]1cccc(NC(=O)c2ccccc2)c1	.	2	4	0	102	-8	.
